Our source for the Potency, cell number change and lipid storage change, negative = inhibition values is PubChem BioAssay AID2685 (National Center for Advancing Translational Sciences (NCATS), 2010).

Among all 320,000 compounds or so, about 2,100 (0.66%) were called active. About 53% were inconclusive and are not listed. Calls follow the shape of the dose curve; as a rule, active = well fitted inhibition curve with a large enough effect in the signal ratio, with a control signal flat (not every such curve was filed as active); inconclusive = small, poorly fitted or top-dose-only effect, or effect the other way, or a change in a side signal; inactive = flat fitted curve, though single readings scatter; the % refers to the signal ratio. What follows is part of a selection rich in actives, with near analogues and random picks from the rest.
Potency is read from the fitted curve at half-maximal effect.

This assay in a line: qHTS Assay for Lipid Storage Modulators in Drosophila S3 Cells.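 As to cell number change: cells counted by Cell Tracker Red CMTPX staining in the red channel.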 As to lipid storage change, negative = inhibition: % is scaled to controls: 0 for no effect and ±100 for the full control effect. To be noted: BODIPY lipid droplet fluorescence, 18-24 h, cells fed with added oleic acid; cell number change: measured here: cell count max response; series mostly up to 46.1 µM. An excerpt: NIH Molecular Libraries Probe Production Centers Network [MLPCN] NIH Chemical Genomics Center [NCGC] MLPCN Grant: 1 R03 MH085686-01 Assay Submitter (PI): Beller, Mathias; Max-Planck-Institut fur Biophysikalische Chemie NCGC Assay Overview: Storing lipids as a reservoir for energy or the anabolism of elementary metabolites is a common feature of probably all cells and is conserved from bacteria to humans. The universal cellular lipid storage organelle is the so-called lipid storage droplet (LD). Although ubiquitous, LDs share a simple structure composed of a hydrophobic core that harbors the storage lipids, which is shielded by a droplet-specific phospholipid monolayer to which proteins are attached. The current model of LD biogenesis involves an incorporation of the lipid core into the membrane leaflets of the endoplasmic reticulum (ER) followed by a subsequent budding-like maturation of a LD, which ultimately pinches off. Once released, LD volume can increase by localized lipogenesis or fusion of existing droplet. Storage lipids are re-mobilized enzymatically by lipase activity. Lipase regulation in the adipocyte is heavily studied and involves multiple components including catecholamine signaling, the LD-associated proteins Perilipin and comparative gene identification (CGI-58) and at least two lipases named hormone sensitive lipase (HSL) and adipocyte triglyceride lipase (ATGL). LD regulation outside of the adipocyte is poorly understood and only few components are known. However, there is an urgent need to learn more about ectopic fat depots as mislocalized storage of lipids, for example in the liver or muscle, is an eminent health problem associated with insulin resistance or the metabolic syndrome. We developed a laser-scanning cytometer assay to enable 1,536-well screening and combined the results of the small molecules screen with an RNAi database based on lipid storage.
Triacsin C (Sigma-Aldrich T-4540), an inhibitor of long-chain fatty acyl CoA synthetase that blocks synthesis of triglycerides, was used as a positive control for lipid under-storage. A total of 23 nL of compound solution of different concentrations were transferred to the assay plates using a Kalypsys pin tool equipped with a 1,536-pin array containing 10-nL slotted pins (FP1S10, 0.457-mm diameter, 50.8 mm long; V&P Scientific). One microliter of oleic acid (400 uM) was added, and the plate was lidded with stainless steel rubber gasket lined lids containing pinholes. […] Fluorescence was detected by excitation of the fluorophores with a 488-nm laser on an Acumen Explorer (TTP Lab Tech). The total intensity in channel 2 (500-530 nm) reflected lipid droplet accumulation. Cells were detected using channel 3 (575-640 nm) with 5-um width and 100-um depth filters. The ratio of the number of objects in PMT channel 2 over the number of objects in PMT channel 3 was also calculated. Percent activity was computed relative to an internal control (100% inhibited lipid droplet deposition due to the presence of 20 uM Triacsin C), which was added to 32 wells/plate.
Background: Quantitative high-throughput screening tests each substance at several concentrations.
On to `Cc1ccc(/C=N/NC(=O)c2ccco2)s1`, for which the Potency result is “inactive” and the cell number change was -9.87%.

Consider `COc1ccc(C2(c3ccc(OC)cc3)NC(=O)N(CC(=O)N3CCOCC3)C2=O)cc1`, for which the Potency was 0.231 µM (active) and the cell number change is 8.58%.

With `COCCn1c(SCC(=O)NCCc2ccc(OC)c(OC)c2)nc2c([nH]c3ccccc32)c1=O`, the Potency result is “inactive” and the cell number change came out at 5.96%.

As for `CCN(CC)CC(=O)N1c2ccccc2Oc2c(c(=O)n(C)c(=O)n2C)C1c1cccc([N+](=O)[O-])c1` (stereo not given), the Potency entry was “inactive” and the cell number change worked out at 16%.

As for `O=C(CN(C(=O)c1csnn1)c1cccc(Cl)c1)NCCc1ccccc1`, the Potency entry was “inactive” and the cell number change was 12.4%.

Regarding `CC(Oc1ccccc1)c1nnc(SCC(=O)NC2CC2)n1C` (stereo not given), the Potency entry is “inactive” and the cell number change stood at 17.8%.

`Cc1ccccc1-n1ncc2c1CC(C)(C)CC2NC(=O)CSc1ccncc1` (stereo not given): the Potency is 0.461 µM (active) and the cell number change is -2.05%.

`CCN1CCCC1CNS(=O)(=O)c1c(C)cc(C)cc1C` (stereo not given): the Potency entry was “inactive” and the cell number change is -11.3%.

For `O=C(Nc1nc2ccccc2s1)c1ccc([N+](=O)[O-])o1`, the Potency entry is “inactive” and the cell number change came out at 24.1%.

Regarding `C/C(Cl)=C\Cn1c(NCCc2ccccc2)nc2c1c(=O)n(C)c(=O)n2C`, the Potency is 6.51 µM (active) and the cell number change is -18.8%.

`O=C1CCCN1S(=O)(=O)c1ccccc1`: the Potency result is “inactive” and the cell number change turned out to be -14.6%.

For `Cc1ccc(-c2ccccc2NC(=O)CS(=O)CC(=O)Nc2ccc(C)c(Cl)c2)o1` (stereo not given), the Potency is 23.1 µM (active) and the cell number change is -13%.

Turning to `COc1ccc(S(=O)(=O)NC2CCCC2)cc1NC(C)=O`, the Potency entry was “inactive” and the cell number change is 17.4%.

Turning to `O=C(NCCN1C(=O)S/C(=C\c2ccc(Cl)c([N+](=O)[O-])c2)C1=O)C1=COCCO1`, the Potency result was “inactive” and the cell number change was 12.4%.

With `CC(C)(C)n1nc2c(c1NC(=O)c1ccco1)CS(=O)C2` (stereo not given), the Potency is 29.1 µM (active) and the cell number change turned out to be -3.33%.

As to `Cc1nn(CC(=O)OCC(=O)Nc2c(C(C)C)cccc2C(C)C)c(C)c1[N+](=O)[O-]`, the Potency entry was “inactive” and the cell number change is 13.1%.

Regarding `CC(C)Cn1c(/C=N/Nc2nc3ccccc3[nH]2)nc2ccccc21`, the Potency entry was “inactive” and the cell number change amounted to -7.46%.

As for `O=C1C2C(C(=O)N1Cc1cccnc1)C1C=CC2C12CC2` (stereo not given), the Potency entry is “inactive” and the cell number change is -2.7%.

On to `Cc1ccc2cc(CCNC(=O)c3ccc(S(=O)(=O)N4CCCCC4)cc3)c(=O)[nH]c2c1`, for which the cell number change was 17.8% and the lipid storage change, negative = inhibition is 20.6% [at 9.22 µM] (inactive).

Regarding `O=C(CCc1nnc2ccc(NCc3ccccc3Cl)nn12)NC1CCCC1`, the Potency entry was “inactive” and the cell number change came to 3.96%.

Take `C=CCNC(=O)c1onc(CSc2nc3ccccc3[nH]2)c1C(=O)NCC=C`: the Potency result was “inactive” and the cell number change was -6.29%.

Regarding `Cc1c(C(=O)O)sc2nc(CSc3ncc(C(F)(F)F)cc3Cl)[nH]c(=O)c12`, the Potency result was “inactive” and the cell number change amounted to 6.43%.

Turning to `CCC1C(=O)N=C(SCC(=O)Nc2ccccc2)NC1=O` (stereo not given), the Potency entry is “inactive” and the cell number change is 7.84%.

For `N#CC1(NC(=O)COc2ccc(S(=O)(=O)N3CCCC3)cc2[N+](=O)[O-])CCCCC1`, the Potency result was “inactive” and the cell number change was determined as -3.48%.

As to `CCOc1ccccc1N(CC(=O)Nc1ccccc1C(=O)N1CCCC1)S(C)(=O)=O`, the Potency entry was “inactive” and the cell number change is -13.5%.
